From the supplement of paper PMC10849652
Targets with a hit are over-represented here; the source holds about 8,800 in all. About 0.5% of all pairs of compound and target were hits.

Legend:
Test in all cases: log2 fold change, soluble protein after heating vs DMSO (PISA); higher = thermal stabilisation; K562 lysate, 10 uM; active = over 0.2 and 3.5 SD of the protein, either way, in both replicates (recomputed)
[1] = compound: C1=CC=C(C=C1)[C@H](COC2=CC3=C(C=C2)NC(=O)N3)NC(=O)C4=CC=CN(C4=O)CC5=CC(=C(C=C5)F)F
Procedure, shortened: (§1)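 Pellets of K562 cells were dounce-homogenised in PBS pH 7.4 with 1 mM MgCl2, and the crude extract was held at 1 mg/mL protein for a 30 min treatment with 10 μM compound. Aliquots were heated for 3 min over 48°C-58°C and pooled before NP-40 was added to 0.5% at 4°C. The supernatant from 21,000xg for 90 min was quantified by TMTpro 16plex LC-MS/MS with channel sums equalised. Values are reported from duplicates as log-two fold change in thermal stability relative to solvent controls.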

[2] = compound: CC1=C(SC2=C1C(=N[C@H](C3=NN=C(N32)C)CC(=O)N)C4=CC=C(C=C4)Cl)C
Procedure, shortened: as §1

[3] = compound: CC1=C2C(=CC=C1)N=C(N(C2=O)C3=CC=CC=C3C)CN4C=NC5=C(N=CN=C54)N
Procedure, shortened: as §1

[4] = compound: Cc1sc2c(c1C)C(c1ccc(Cl)cc1)=N[C@@H](CC(=O)OC(C)(C)C)c1nnc(C)n1-2
Procedure, shortened: as §1

[5] = compound: c1ccc([C@@H]2C[C@H]2NC2CCNCC2)cc1
Procedure, shortened: as §1

Measured: log2 fold change

THEMIS2 (UniProt Q5TEJ8)
inactive: [1] 0.046 | [2] 0 | [3] 0.019 | [4] 0.052 | [5] -0.054

UBP1 (UniProt Q9NZI7)
UniProt Q9NZI7, sequence (Q9NZI7 whole entry, looked up): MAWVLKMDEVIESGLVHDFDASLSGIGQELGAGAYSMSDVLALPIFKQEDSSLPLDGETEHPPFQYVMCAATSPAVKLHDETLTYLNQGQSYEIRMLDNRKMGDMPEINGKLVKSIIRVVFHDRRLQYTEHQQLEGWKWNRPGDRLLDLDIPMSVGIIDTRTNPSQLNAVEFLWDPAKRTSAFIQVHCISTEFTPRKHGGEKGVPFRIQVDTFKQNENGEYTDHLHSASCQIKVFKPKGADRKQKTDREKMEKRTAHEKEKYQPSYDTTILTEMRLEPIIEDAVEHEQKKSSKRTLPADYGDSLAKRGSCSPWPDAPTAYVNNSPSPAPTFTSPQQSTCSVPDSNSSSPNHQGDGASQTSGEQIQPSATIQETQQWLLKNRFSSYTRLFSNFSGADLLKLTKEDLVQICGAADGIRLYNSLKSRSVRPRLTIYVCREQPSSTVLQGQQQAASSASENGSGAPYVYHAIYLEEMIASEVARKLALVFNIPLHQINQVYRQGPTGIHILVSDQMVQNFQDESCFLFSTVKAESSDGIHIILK
inactive: [1] 0.082 | [2] -0.057 | [3] -0.018 | [4] 0.009 | [5] 0.056

TUBB6 (UniProt Q9BUF5)
inactive: [1] -0.005 | [2] 0.033 | [3] 0.02 | [4] 0.017 | [5] 0.027

UBAP2L isoform 5 (UniProt Q14157)
inactive: [1] -0.047 | [2] 0.049 | [3] -0.022 | [4] 0.029 | [5] -0.004

TMPO isoform 2 (UniProt P42167)
inactive: [1] 0.11 | [2] 0.088 | [3] 0.033 | [4] -0.069

TRMT10A (UniProt Q8TBZ6)
inactive: [1] -0.046 | [2] 0.099 | [3] -0.025 | [4] 0.016 | [5] -0.029

TBC1D20 isoform 3 (UniProt Q96BZ9)
inactive: [1] -0.08 | [2] -0.07 | [3] 0.005 | [4] -0.007 | [5] 0.015

TMPO (UniProt P42167)
inactive: [1] -0.017 | [2] 0.044 | [3] -0.042 | [4] 0.042 | [5] -0.023

TLK2 isoform 2 (UniProt Q86UE8)
inactive: [1] 0.014 | [2] -0.027 | [3] 0.033 | [4] -0.015 | [5] -0.075

TTC5 (UniProt Q8N0Z6)
UniProt Q8N0Z6, sequence (Q8N0Z6 whole entry, looked up): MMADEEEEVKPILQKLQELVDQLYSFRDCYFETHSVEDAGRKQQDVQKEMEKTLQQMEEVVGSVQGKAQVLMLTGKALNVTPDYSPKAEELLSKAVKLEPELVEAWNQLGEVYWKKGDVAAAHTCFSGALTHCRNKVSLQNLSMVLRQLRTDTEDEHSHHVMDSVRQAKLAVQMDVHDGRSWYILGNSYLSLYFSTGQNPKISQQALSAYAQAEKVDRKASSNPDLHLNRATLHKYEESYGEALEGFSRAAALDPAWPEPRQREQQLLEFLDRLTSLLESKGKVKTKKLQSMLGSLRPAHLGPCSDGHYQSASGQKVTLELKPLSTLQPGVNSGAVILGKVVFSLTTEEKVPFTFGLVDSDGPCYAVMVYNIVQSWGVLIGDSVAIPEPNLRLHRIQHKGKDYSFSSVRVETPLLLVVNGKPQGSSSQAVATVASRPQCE
inactive: [1] -0.022 | [2] 0.009 | [3] 0.035 | [4] 0.039 | [5] 0.002

TRAPPC9 isoform 2 (UniProt Q96Q05)
inactive: [1] 0.001 | [2] 0.05 | [3] 0 | [4] 0.055 | [5] -0.042

UBR5 (UniProt O95071)
UniProt O95071, sequence (O95071 whole entry, looked up): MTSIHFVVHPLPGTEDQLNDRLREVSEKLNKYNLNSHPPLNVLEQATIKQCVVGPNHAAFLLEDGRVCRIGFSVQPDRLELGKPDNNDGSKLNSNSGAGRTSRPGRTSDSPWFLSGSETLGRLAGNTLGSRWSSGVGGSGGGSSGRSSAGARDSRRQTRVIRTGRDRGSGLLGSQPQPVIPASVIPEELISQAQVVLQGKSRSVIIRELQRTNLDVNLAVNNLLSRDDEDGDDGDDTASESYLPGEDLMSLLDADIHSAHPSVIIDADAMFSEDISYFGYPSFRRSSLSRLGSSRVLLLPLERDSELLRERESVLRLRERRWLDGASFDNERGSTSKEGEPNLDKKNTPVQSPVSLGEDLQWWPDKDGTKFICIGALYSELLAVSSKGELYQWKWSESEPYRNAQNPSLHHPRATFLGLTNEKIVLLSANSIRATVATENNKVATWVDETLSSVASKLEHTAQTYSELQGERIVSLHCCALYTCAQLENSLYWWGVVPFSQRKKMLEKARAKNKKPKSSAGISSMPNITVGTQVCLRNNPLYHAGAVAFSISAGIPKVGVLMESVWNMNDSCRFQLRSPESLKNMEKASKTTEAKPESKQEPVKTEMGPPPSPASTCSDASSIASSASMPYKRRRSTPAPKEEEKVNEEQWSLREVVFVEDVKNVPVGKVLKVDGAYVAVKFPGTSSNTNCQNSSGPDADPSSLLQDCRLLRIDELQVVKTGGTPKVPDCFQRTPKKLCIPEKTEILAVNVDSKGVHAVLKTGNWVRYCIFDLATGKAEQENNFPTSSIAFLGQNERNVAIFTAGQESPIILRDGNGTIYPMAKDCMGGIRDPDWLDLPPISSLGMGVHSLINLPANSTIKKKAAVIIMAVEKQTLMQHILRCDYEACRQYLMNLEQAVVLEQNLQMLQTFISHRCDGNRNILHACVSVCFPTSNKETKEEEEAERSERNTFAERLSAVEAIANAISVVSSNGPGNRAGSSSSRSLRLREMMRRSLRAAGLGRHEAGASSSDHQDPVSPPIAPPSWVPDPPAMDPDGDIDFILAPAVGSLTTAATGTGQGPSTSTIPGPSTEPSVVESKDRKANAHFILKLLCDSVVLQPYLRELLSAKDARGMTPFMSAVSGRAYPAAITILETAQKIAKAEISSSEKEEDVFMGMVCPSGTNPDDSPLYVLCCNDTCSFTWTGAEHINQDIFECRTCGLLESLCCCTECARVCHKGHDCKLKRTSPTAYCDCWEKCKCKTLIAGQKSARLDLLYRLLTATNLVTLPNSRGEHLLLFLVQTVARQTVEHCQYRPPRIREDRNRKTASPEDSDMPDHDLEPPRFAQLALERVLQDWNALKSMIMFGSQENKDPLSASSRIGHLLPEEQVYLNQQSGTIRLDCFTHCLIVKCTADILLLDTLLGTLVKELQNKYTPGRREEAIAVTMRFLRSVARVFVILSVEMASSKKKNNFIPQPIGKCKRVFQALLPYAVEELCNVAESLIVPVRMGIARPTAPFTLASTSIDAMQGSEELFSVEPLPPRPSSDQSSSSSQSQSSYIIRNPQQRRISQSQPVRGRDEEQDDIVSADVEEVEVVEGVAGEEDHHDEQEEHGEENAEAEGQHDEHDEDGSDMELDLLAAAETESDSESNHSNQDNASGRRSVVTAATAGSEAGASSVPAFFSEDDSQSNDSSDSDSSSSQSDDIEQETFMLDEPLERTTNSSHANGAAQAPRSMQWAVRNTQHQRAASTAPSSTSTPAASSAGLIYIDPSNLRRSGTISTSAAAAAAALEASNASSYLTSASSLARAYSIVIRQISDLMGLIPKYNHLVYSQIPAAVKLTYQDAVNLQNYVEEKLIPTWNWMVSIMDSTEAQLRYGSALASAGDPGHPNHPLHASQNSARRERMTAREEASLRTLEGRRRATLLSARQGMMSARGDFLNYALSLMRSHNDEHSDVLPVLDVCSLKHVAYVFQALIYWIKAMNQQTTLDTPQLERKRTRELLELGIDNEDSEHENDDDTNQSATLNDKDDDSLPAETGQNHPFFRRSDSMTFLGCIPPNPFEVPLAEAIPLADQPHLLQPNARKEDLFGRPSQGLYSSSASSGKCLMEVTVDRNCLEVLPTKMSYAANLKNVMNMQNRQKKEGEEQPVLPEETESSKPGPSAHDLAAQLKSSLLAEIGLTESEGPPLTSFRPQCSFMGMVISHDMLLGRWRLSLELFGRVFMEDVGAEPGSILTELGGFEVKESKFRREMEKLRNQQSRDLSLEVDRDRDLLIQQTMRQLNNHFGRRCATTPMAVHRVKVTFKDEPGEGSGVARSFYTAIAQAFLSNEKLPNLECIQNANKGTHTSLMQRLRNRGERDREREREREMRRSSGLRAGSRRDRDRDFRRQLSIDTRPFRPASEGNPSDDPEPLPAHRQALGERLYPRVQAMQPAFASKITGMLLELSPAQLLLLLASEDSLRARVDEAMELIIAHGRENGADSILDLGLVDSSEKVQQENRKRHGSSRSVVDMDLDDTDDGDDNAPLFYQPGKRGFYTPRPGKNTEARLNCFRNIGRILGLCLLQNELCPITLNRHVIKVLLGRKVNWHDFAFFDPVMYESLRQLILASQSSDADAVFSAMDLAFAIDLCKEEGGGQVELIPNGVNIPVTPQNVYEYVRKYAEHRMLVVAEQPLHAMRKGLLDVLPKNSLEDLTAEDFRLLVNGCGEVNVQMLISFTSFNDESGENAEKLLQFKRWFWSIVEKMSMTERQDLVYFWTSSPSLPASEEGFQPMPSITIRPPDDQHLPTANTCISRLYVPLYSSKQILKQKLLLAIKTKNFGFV
inactive: [1] -0.011 | [2] 0.012 | [3] 0.012 | [4] -0.018 | [5] 0.01

UBAP2L isoform 1 (UniProt Q14157)
inactive: [1] -0.101 | [2] -0.087

TRAPPC6A isoform 2 (UniProt O75865)
inactive: [1] 0.025 | [2] 0.046 | [3] -0.043 | [4] -0.003 | [5] 0.014

UBE4A isoform 2 (UniProt Q14139)
inactive: [1] -0.016 | [2] -0.041 | [3] 0.003 | [4] 0.043 | [5] 0.051

TTC12 isoform 2 (UniProt Q9H892)
inactive: [1] -0.123 | [2] -0.131 | [3] 0.033 | [4] 0.044 | [5] 0.058

TUBGCP4 (UniProt Q9UGJ1)
UniProt Q9UGJ1, sequence (Q9UGJ1 whole entry, looked up): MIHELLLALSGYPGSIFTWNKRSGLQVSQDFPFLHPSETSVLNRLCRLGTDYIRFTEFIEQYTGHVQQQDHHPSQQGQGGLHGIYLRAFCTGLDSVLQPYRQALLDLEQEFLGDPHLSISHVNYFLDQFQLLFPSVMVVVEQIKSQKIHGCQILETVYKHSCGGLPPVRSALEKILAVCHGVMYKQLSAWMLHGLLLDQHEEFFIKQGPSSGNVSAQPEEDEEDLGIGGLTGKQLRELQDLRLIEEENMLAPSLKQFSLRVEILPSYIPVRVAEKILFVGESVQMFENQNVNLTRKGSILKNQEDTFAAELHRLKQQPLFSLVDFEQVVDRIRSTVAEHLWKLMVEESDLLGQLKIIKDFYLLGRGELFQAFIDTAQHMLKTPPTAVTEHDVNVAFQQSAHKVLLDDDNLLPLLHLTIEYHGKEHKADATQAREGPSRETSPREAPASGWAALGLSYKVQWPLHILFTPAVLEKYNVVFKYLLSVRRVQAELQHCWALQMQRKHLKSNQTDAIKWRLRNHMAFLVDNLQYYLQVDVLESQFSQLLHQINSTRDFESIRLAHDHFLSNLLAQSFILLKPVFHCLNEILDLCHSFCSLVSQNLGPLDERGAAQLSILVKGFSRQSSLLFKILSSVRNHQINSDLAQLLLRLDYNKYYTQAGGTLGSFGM
inactive: [1] -0.005 | [2] 0.019 | [3] 0.012 | [4] -0.027 | [5] -0.007

TMEM97 (UniProt Q5BJF2)
inactive: [1] 0.048 | [2] 0.015 | [3] -0.016 | [4] -0.081 | [5] -0.153

TMOD1 (UniProt P28289)
inactive: [1] -0.003 | [2] 0.021 | [3] 0.043 | [4] 0.017 | [5] 0.002

TTC37 (UniProt Q6PGP7)
inactive: [1] -0.08 | [2] 0.044 | [3] 0.16 | [4] -0.3

UBR3 isoform 4 (UniProt Q6ZT12)
inactive: [1] -0.027 | [2] -0.032 | [3] 0.009 | [4] -0.016 | [5] 0.076

UBE2D1 (UniProt P51668)
UniProt P51668, sequence (P51668 whole entry, looked up): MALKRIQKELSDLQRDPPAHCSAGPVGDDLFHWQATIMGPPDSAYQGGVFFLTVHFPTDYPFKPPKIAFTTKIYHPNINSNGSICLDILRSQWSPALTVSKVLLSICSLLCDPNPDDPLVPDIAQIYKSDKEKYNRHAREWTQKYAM
inactive: [1] 0.056 | [2] 0.066 | [3] 0.02 | [4] -0.082 | [5] 0.016

TTI2 (UniProt Q6NXR4)
UniProt Q6NXR4, sequence (Q6NXR4 whole entry, looked up): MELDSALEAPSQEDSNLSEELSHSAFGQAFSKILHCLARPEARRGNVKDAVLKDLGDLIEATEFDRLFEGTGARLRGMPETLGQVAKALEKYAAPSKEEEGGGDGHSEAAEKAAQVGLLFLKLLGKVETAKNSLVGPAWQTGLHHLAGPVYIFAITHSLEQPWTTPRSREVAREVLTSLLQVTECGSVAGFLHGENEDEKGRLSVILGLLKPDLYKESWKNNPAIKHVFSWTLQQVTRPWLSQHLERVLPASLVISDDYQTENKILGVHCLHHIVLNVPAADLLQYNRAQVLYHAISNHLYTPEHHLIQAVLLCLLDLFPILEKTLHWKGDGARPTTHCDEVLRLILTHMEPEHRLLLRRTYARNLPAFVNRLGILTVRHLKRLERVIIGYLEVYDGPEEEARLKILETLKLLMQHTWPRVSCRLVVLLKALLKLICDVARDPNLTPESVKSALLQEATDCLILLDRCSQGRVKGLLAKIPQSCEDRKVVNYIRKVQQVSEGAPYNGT
inactive: [1] -0.044 | [2] 0.009 | [3] 0.033 | [4] -0.035 | [5] 0.024

TMEM263 (UniProt Q8WUH6)
inactive: [1] -0.286 | [2] -0.048 | [3] 0.211 | [4] -0.138 | [5] -0.073
